Experimental data as given in PubChem BioAssay (NCI).
The panel holds about 83,000 compounds, 20% with a hit somewhere; the sample as a whole holds those more often.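 Growth was measured after 48 h exposure to one concentration of compound in 96-well plates. Values under 10 count as active.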 Unmarked numbers belong to inactive results. Calls of active or inactive are those of the source.

tested on: HCT-116 colon; assay: NCI-60 one-dose screen, 48 h (100 = growth as untreated, 0 = no growth, -100 = all killed); conditions: 10 µM unless noted
Experimental: Growth inhibition of the HCT-116 human tumor cell line is measured as a screen for anti-cancer activity. Cells are grown in 96 well plates and exposed to the test compound for 48 hours. Compounds are tested at a single concentration, which is 10^-5 M for most compounds. The reported endpoint is percent growth (GI% or GIPRCNT), where numbers from 0 - 100% represent growth inhibition, and numbers from -100% - 0 represent cell death. For example, a value of 40 represents 60% growth inhibition. A value of 0 means no net growth occurred over the course of the experiment. A value of -40 indicates 40% of cells at the beginning of the experiment died by the end of the experiment. A value of -100 means all cells are dead at the end of the experiment.
NCI-60 Human Tumor Cell Lines Screen was performed using the standard one-dose NCI protocol, which is described in more detail at https://dtp.cancer.gov/discovery_development/nci-60/default.htm.
Compounds with GIPRCNT values below 10 were considered active. Activity score was based on GIPRCNT using the following formula: […]
Score is 0 for GIPRCNT values of 100 or above, 50 for GIPRCNT values of 0, and 100 for GIPRCNT values of -100.

| Structure (SMILES) | growth |
| --- | --- |
| COc1ccc(/C=C2\Oc3cc(OCCCCCN4CCCCC4)ccc3C2=O)cc1OC | -51.2% (active) |
| Cc1ccc(C(=O)/C(=C\c2ccc([N+](=O)[O-])cc2)S(=O)Cc2ccc(F)cc2)cc1 (stereo not given) | -70.7% (active) |
| Cc1c(C(=O)NCCC(=O)NO)sc2ncnc(Nc3ccc(NC(=O)Nc4cccc(C(F)(F)F)c4)cc3)c12 | 108% |
| Cc1cccc(NC(=O)Nc2ccc(-c3ccc4c(c3)NC(=O)/C4=C\c3ccc[nH]3)cc2)c1 | 72.7% |
| CCNc1nc2ccc(Nc3ccnc4cc(Cl)ccc34)cc2[nH]1 | 17.3% |
| COc1cc(C2C3CC4CCCC[C@H]4N3[C@@]3(C(=O)Nc4cc(Cl)ccc43)C2C(=O)c2nc3ccccc3[nH]2)cc(OC)c1OC (stereo not given in full) | 34.7% |
| CC(=O)N1N=C(c2ccc(-n3ccc(C(F)(F)F)n3)c(F)c2)CC1c1ccc[nH]1 (stereo not given) | 103% |
| COc1cccc(-c2cc(C(=O)Nc3ccc(/C=C/c4ccc(OC5CCN(C)CC5)cc4)cc3)ccc2OC)c1 | -93.4% (active) |
| Cc1ccc(C(=O)/C(=C/c2ccc([N+](=O)[O-])cc2)SCc2ccc(Cl)cc2)cc1 | -59.9% (active) |
| C=C(C)[C@@H]1CC[C@]2(C(=O)N[C@H](CO)Cc3ccccc3)CC[C@]3(C)[C@H](CC[C@@H]4[C@@]5(C)CCCNC(C)(C)[C@@H]5CC[C@]43C)[C@@H]12 | -94.8% (active) |
| COc1ccc(C(=O)c2nc3ccccc3n2CC(=O)c2ccc(Cl)cc2)cc1 | 10.3% |
| COc1cc2c(=O)n(CCN(C)C)c3c4cc5c(cc4ccc3c2cc1OC)OCO5 | -7.98% (active) |
| CN(C)c1ccc(C2C(C#N)=C(/N=C/c3ccccc3)Oc3c2ccc2ccccc32)cc1 (stereo not given) | 56.5% |
| C#Cc1cccc(NC(=O)c2cccc(NC(=O)CCl)c2)c1 | -20.3% [8.25 µM] (active) |
| COc1cc2c(cc1OC)C(=O)/C(=C/c1cc(C)c(O)c(C)c1)S2 | 23.1% |
| COc1ccc(CC(C)=C(c2ccc(OCCN3CCCCCC3)cc2)c2ccc(OCCN3CCCCCC3)cc2)cc1 | -55.1% (active) |
| CNC(=O)c1cncc(Cn2nc(C)c(NC(=O)c3ccc(COc4ccc(C(F)(F)F)cc4C)cc3)c2C)c1 | 44.7% |
| Cc1nc2ccc(Cl)cn2c1-c1nnc(SCc2ccc([N+](=O)[O-])cc2)o1 | 58.4% |
| CCN(CC)CCOc1ccc(NC(=O)C(C(C)C)N2C(=O)/C(=C/c3ccc(Br)cc3)SC2=S)cc1 (stereo not given) | -24.8% (active) |
| CCN1CCN(CCNc2nccc(-c3c(-c4cccc(OC)c4)nc4occn34)n2)S1(=O)=O | 99.8% |

| Structure (SMILES) | growth |
| --- | --- |
| CC1(C)NCCC[C@]2(C)[C@H]3CC(=O)[C@H]4[C@@H]5C[C@](C)(CO)CC[C@]5(C)CC[C@@]4(C)[C@]3(C)CC[C@@H]12 | 84.1% |
| CCC(=O)Oc1ccc(/C(=C(\C)c2ccccc2)c2ccc(OCCN3CCCCC3)cc2)cc1 | 60.9% |
| COc1cc2cc(Oc3cccc(NC(=O)Nc4cc(C(F)(F)F)cc(C(F)(F)F)c4)c3)c(C)nc2cc1OC | 3.73% (active) |
| NC1[C@H](c2c[nH]c3ccccc23)c2c([nH]c3ccccc23)[C@H]1c1c[nH]c2ccccc12 (stereo not given in full) | 74.2% |
| O=C(/C(=C\c1ccc([N+](=O)[O-])cc1)S(=O)Cc1ccc(Cl)cc1)c1ccc(Cl)cc1 (stereo not given) | 4.9% (active) |
| CCCCCN1C=C/C(=C\C(=O)N(C)c2ccccc2Br)c2ccccc21 | 87.2% |
| C=C1C(=O)O[C@H]2[C@H]1CC/C(COC(=O)NCc1c[nH]c3ccc(F)cc13)=C\CC[C@@]1(C)O[C@@H]21 | -86.7% (active) |
| CC/C(=C\c1ccc(OC)cc1)C(=O)c1ccc(OC)cc1 | 90.8% |
| N#C/C(=C\c1ccc(Cl)cc1)n1nnc2cc(F)c(F)cc21 | -11.6% (active) |
| CCCN1[C@@H]2CC[C@H]1/C(=C\c1ccc(OC)c(OC)c1)C(=O)/C2=C/c1ccc(OC)c(OC)c1 | 22.1% |
| COc1ccc(/C=C/c2nc(Nc3cccc(NC(C)=O)c3)c3ccccc3n2)cc1 | 81.3% |
| N=C(N)c1ccc(OCCCCCCCCCCOc2ccc(C(=N)N)cc2)cc1 | -99.7% (active) |
| COc1ccc(Cc2cnc(NC(=O)c3ccc4c(c3)OCCO4)s2)cc1 | 7.75% (active) |
| O=C1Nc2cc(-c3ccc(NC(=O)c4ccccc4)cc3)ccc2/C1=C/c1ccc[nH]1 | 99.1% |
| Cn1cc(CC2CC(=O)N(c3ccccc3)C2=O)sc1=NC(=O)c1ccccc1 (stereo not given) | 96.9% |
| Cc1cccc(NC(=O)Nc2ccc(-n3cnc4cc(-c5ccc(O)cc5)ccc43)cc2)c1 | 16.1% |
| COc1cc(NCCCCCNC(C)(C)C)c2ncccc2c1 | 101% |
| O=C(Cn1c(C(=O)c2ccccc2)nc2ccccc21)c1ccc(F)cc1 | 39.2% |
| O=Cc1cc2ccccc2nc1Oc1ccc(C(F)(F)F)cc1 | 102% |
| O=C(Nc1ccc(NC(=O)c2cc(=O)[nH]c3ccccc23)cc1)Nc1cccc(Cl)c1 | 82% |
